nsP2pro inh: blocks chikungunya virus nsP2 protease peptide cleavage | AID 1964107 | FRET peptide cleavage, nsP2pro, fluorescence 1 h | Potency, µM (titrated, usually from 24.9 µM), inactives show top-dose activity change, negative = inhibition, hits mostly inhibitors | 31,000 tested, 1.1% active | Q8JUX6; note: nearly all actives have a fitted effect of over 60% in size
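Recombinant nsP2pro (150 nM) was preincubated with compound 15 min at room temperature in 10 mM Tris-HCl pH 8.0, 0.01% Tween 20. Peptide 2 FRET substrate (2.5 uM) was then added and fluorescence read after 1 h. Seven-point series, up to 25 uM.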
nsP2 cell sec: inhibits CHIKV nsP2 protease in cells; shares compounds with nsP2pro inh; cell-based CHIKV nsP2 protease reporter assay; Potency, µM (series often up to 51.1 µM), inactives show at the top dose activity change, negative = inhibition, usual class: inhibitors; 450 tested, 10% active; AID 1964100; note: nearly all actives have a fitted effect of over 70% in size
CHIKV NSP2 FL: inhibits full-length CHIKV NSP2 enzyme; AID 1964101; Potency, µM (titrated, usually from 50.7 µM), inactives show at the top dose activity change, negative = inhibition, most hits filed as inhibitors; Full-length CHIKV NSP2 protease enzymatic counterscreen; shares compounds with nsP2pro inh; 410 tested, 39% active; note: nearly all actives have a fitted effect of over 65% in size
Furin counterscr: inhibits human furin in a CHIKV nsP2 protease selectivity counterscreen. shares compounds with nsP2pro inh. Recombinant human furin enzymatic counterscreen, fluorogenic substrate. Potency, µM (top dose mostly 50.6 µM), for the others: top-dose activity change, negative = inhibition, usual class: inhibitors. 410 tested, 6% active. AID 1964102
NS23 peptide cs: blocks CHIKV nsP2 protease cleavage of endogenous NS2/3 peptide; shares compounds with nsP2pro inh; Purified CHIKV nsP2 protease, endogenous NS2/3 peptide cleavage; Potency, µM (highest dose often 51 µM), inactives show at the top dose activity change, negative = inhibition, actives largely listed as inhibitors; 410 tested, 34% active; note: nearly all actives have a fitted effect of over 55% in size
Papain counter: inhibits papain in a CHIKV nsP2 protease selectivity counterscreen. purified papain protease activity, enzymatic inhibition. 410 tested, 5% active. shares compounds with nsP2pro inh. Potency, µM (titrated, usually from 51 µM), inactives show top-dose activity change, negative = inhibition, hits mostly inhibitors
Target sequence (P00784 whole entry, looked up): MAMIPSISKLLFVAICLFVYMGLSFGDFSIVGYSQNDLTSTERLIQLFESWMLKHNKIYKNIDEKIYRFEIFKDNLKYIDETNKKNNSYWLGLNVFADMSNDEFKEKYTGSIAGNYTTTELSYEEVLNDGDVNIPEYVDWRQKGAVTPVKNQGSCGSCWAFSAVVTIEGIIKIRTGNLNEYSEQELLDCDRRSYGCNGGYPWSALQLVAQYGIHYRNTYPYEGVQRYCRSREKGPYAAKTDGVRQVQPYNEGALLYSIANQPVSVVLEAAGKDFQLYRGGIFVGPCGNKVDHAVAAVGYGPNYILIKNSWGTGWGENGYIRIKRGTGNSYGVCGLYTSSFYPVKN
nsP2pro conf qHTS: CHIKV nsP2 protease inhibition, confirmatory qHTS; 410 tested, 43% active; CHIKV nsP2 protease enzymatic activity, qHTS; shares compounds with nsP2pro inh; Potency, µM (highest dose often 25.5 µM), without a hit: at the highest dose activity change, negative = inhibition, hits mostly inhibitors; note: nearly all actives have a fitted effect of over 75% in size
HCV NS3 4A cs: inhibits HCV NS3/4A protease in an nsP2pro selectivity counterscreen | HCV NS3/4A protease biochemical counterscreen | Potency, µM (series often up to 50.9 µM), usual class: inhibitors | 410 tested, 20% active | shares compounds with nsP2pro inh; note: nearly all actives have a fitted effect of over 55% in size
Starred values were filed as active, the others as inactive; i = inactive; ? = inconclusive; [ ] = dose if it differs, or a comment. Only a selection was taken, and hits are over-represented in it overall. Calls come from the whole dose curve. % is set by controls: 0 for no effect and ±100 for the full control effect; potency is the fitted concentration of half-maximal effect.

SMILES | nsP2pro inh | others
O=C1c2ccccc2-c2nc3nnnn3nc21 (tested in a mixture with another compound) | ? | nsP2 cell sec=?;CHIKV NSP2 FL=?;Furin counterscr=-18.6%;NS23 peptide cs=0.919µM*;Papain counter=-23.4%;nsP2pro conf qHTS=?;HCV NS3 4A cs=i
CCC(C)C(NC(=O)C(Cc1ccc(O)cc1)NC(=O)C(NC(=O)C(CCCN=C(N)N)NC(=O)C(N)CC(=O)O)C(C)C)C(=O)NC(Cc1cnc[nH]1)C(=O)N1CCCC1C(=O)NC(Cc1ccccc1)C(=O)O (stereo unspecified) | 10.4%
C/C=C(/C)C(=O)OC1C=C2C3C(C)C(C)C(OC(=O)C(C)C(C)O)CC3(C)CCC2(C)C2(C)CC(OC(C)=O)C3C(C)(C)C(O)C(=O)CC3(C)C12 (stereo unspecified) | 2.4%[10 µM]
Cc1cc(=O)oc2c3c(ccc12)OCN(Cc1ccc(Cl)cc1)C3 | 12.3%
CCC(C)/C=C(C)/C=C/C1=CC2=C(Cl)C(=O)C(C)(OC(C)=O)C(=O)C2=CN1C(CCC(=O)O)C(=O)O (stereo unspecified) | -0.9%[10 µM]
Cc1ccc(-c2cc(C(=O)Nc3ccccc3C)c3ccccc3n2)cc1C | 2.0%
COC(=O)c1nc(C(F)(F)F)n2c1CN(C(=O)C[C@H](N)Cc1cc(F)c(F)cc1F)CC2 | -0.5%
O=C(O)CCCCCCCCC(=O)O | -9.3%[39.2 µM]
C/C=C/c1cc(OC)c2c(c1)[C@@H](C)[C@@H](c1ccc(O)c(OC)c1)O2 | 10.5%
CCOc1ccc(CCNC(=O)c2ccccn2)cc1OCC | -0.1%
COC(=O)C1(O)C(OC(C)=O)CCC2C3(CC(c4ccoc4)OC3=O)C(C)=CCC21C(=O)OC (stereo unspecified) | 1.92µM* | nsP2 cell sec=-7.4%[17.6 µM];CHIKV NSP2 FL=-15.1%[17.3 µM];Furin counterscr=-3.3%[17.3 µM];NS23 peptide cs=i;Papain counter=-7.1%[17.2 µM];nsP2pro conf qHTS=36.2%[8.62 µM];HCV NS3 4A cs=i
COc1ccc(-n2ncc3c2CC(C)(C)CC3NC(=O)c2cc(C)[nH]n2)cc1 (stereo unspecified) | i
O=C(NC[C@@H]1CN(c2ccc(N3CCOCC3=O)cc2)C(=O)O1)c1ccc(Cl)s1 | -23.7%
CC/C(C)=C/C(=O)OC1C(OC2(C)CCC3C(C4C(C)CCC42)C3(C)C)OC(C)C(O)C1O (stereo unspecified) | ? | nsP2 cell sec=?;CHIKV NSP2 FL=4.8%[17.3 µM];Furin counterscr=-17.0%[17.3 µM];NS23 peptide cs=-1.6%[17.2 µM];Papain counter=?;nsP2pro conf qHTS=-9.8%[8.62 µM];HCV NS3 4A cs=i
O=c1cc(-c2cccnc2)oc2c(NCCc3ccccn3)nccc12 | -21.0%[39.2 µM]
C=C(C)C(=O)O[C@H]1[C@H]2C(=C)C(=O)O[C@@H]2C[C@@H](C)[C@@H]2O[C@@H]2C(=O)[C@](C)(O)[C@@H]1OC(=O)C(=C)C | -3.2%[10 µM]
COC(=O)C12CCC(C)C(C)C1C1=CCC3C4(C)CCC(OC(C)=O)C(C)(C)C4CCC3(C)C1(C)CC2 (stereo unspecified) | 0.4%[10 µM]
COC1=Cc2c(nc3n(c2=O)C(C)C(=O)NC3(O)C(C)C)OC=C1 (stereo unspecified) | ? | nsP2 cell sec=-3.7%[33.5 µM];CHIKV NSP2 FL=-0.1%[33.5 µM];Furin counterscr=-12.8%[33.5 µM];NS23 peptide cs=-23.1%[33.5 µM];Papain counter=-12.7%[33.5 µM];nsP2pro conf qHTS=?;HCV NS3 4A cs=i
Oc1ccc(CNc2ccccc2Cl)c2cccnc12 | -11.6%
OCCN1CCN(CCCN2c3ccccc3C=Cc3ccccc32)CC1 | 8.81µM* | nsP2 cell sec=-1.5%;CHIKV NSP2 FL=?;Furin counterscr=-8.0%;NS23 peptide cs=-3.9%;Papain counter=2.3%;nsP2pro conf qHTS=0.0%;HCV NS3 4A cs=i
Cc1ccccc1CSc1ncc(Cl)c(C(=O)NCc2ccccc2)n1 | 67.2%
COC(=O)C1CC2=CC(=O)CCC2(C)C23OC2CC2(C)C(CC[C@]24CCC(=O)O4)C13 (stereo partly specified) | -9.4%
OCC1OC(Oc2cc(O)c3c(c2)OC(c2ccc(O)cc2)C(O)C3)C(O)C1O (stereo unspecified) | -3.6%[10 µM]

Compound activity deposited in PubChem by National Center for Advancing Translational Sciences (NCATS).
